# Test results as given in PubChem BioAssay AID1851 (National Center for Advancing Translational Sciences (NCATS), 2009).
# “And” between values parts separate entries of the source, which are not always exact repeats. Equal values may be shown once. The campaign covered roughly 16,000 compounds. About 5,100 (32%) were called active. Not shown: some 25% with an inconclusive outcome. Calls follow the shape of the dose curve; as a rule, active = well fitted curve in the direction sought with a large enough effect; inconclusive = small, poorly fitted or top-dose-only effect, or effect the other way; inactive = no such curve, though single readings can be large or run the other way. The list shows a part of the results.
# Molecular target: Cytochrome P450 3A4 (Homo sapiens) (UniProt P08684)
# Sequence (P08684 whole entry, looked up): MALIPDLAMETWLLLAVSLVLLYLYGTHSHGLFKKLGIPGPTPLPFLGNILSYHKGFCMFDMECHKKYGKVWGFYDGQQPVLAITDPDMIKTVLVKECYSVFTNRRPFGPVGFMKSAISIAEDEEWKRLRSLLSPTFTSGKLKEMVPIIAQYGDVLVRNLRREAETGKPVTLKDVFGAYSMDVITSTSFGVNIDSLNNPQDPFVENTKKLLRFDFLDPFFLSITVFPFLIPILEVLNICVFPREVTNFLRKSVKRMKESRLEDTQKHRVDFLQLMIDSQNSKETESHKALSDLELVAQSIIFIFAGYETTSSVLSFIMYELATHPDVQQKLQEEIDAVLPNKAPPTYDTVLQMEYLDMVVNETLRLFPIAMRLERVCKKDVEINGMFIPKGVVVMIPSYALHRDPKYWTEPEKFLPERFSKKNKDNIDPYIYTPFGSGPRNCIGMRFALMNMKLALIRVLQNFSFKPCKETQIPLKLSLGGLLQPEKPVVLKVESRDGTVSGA
# Assay: Cytochrome panel assay with activity outcomes
# Conditions: recombinant CYP, pro-luciferin dealkylation, luminescence, p450-cyp3a4; series mostly up to 57.1 µM
# % is scaled to controls: 0 for no effect and ±100 for the full control effect.
SMILES,AC50,"activity, negative = inhibition"
NC1(C(=O)O)C[C@@H](C(=O)O)[C@H](C(=O)O)C1,inactive,–
Cc1[nH]c(N)nc(=S)c1CCC(=O)O,–,-2.07% [at 11.4 µM] (inactive)
CCOC(=O)c1c(C)[nH]c(C)c1C(=O)COC(=O)c1ccc(S(=O)(=O)N(CC)CC)cc1,0.282 µM (active),–
COCC(=O)N1CCC2(CC1)CN(C(=O)Nc1cccc(F)c1)C2,inactive,–
Cc1sc(NC(=O)c2ccco2)c(C(c2ccncc2)N2CCOCC2)c1C (stereo unspecified),3.16 µM (active),–
CCOc1ccc(NC(=O)c2ccc(Br)o2)c([N+](=O)[O-])c1,–,0.495% [at 2.29 µM] (inactive)
COCC(=O)N1CCC2(CCCN(C(=O)Nc3cccc(F)c3)C2)CC1,inactive,–
Cc1ccc(C(=O)N/C(=C/C=C/c2ccccc2)C(=O)NCc2ccco2)cc1,5.01 µM (active),–
CN1CCN(c2ncc3ncc(=O)n(-c4ccccc4)c3n2)CC1,inactive,–
COc1ccc(CCn2c(=N)c(C(=O)NCc3ccco3)cc3c(=O)n4ccccc4nc32)cc1,14.1 µM (active),–
O=C(O)[C@@H](O)c1ccc(F)cc1,–,-5.47% [at 11.4 µM] (inactive)
CC1(C)S[C@@H]2[C@H](NC(=O)[C@H](C(=O)O)c3ccsc3)C(=O)N2[C@H]1C(=O)O,–,-5.72% [at 25.6 µM] (inactive)
COc1ccc(CNc2ccnc(-c3cccc(NS(C)(=O)=O)c3)n2)c(OC)c1,3.98 µM (active),–
Cc1ccc(NC(=O)c2cc(N3C(=O)C4CC=CCC4C3=O)ccc2N2CCOCC2)cc1Cl (stereo unspecified),12.6 µM (active),–
COc1ccc(Nc2cc(C(=O)NCCCN3CCN(C)CC3)c3ccccc3n2)cc1,inactive,–
O=C(C1CCN(S(=O)(=O)c2cccc3cccnc23)CC1)N1CCN(c2ccccn2)CC1,3.55 µM (active),–
COc1ccc(NC(=O)N2CC3(CCN(C(=O)c4cccn4C)CC3)C2)cc1,inactive,–
CCCCSc1nnc(-c2cc3c(C(F)(F)F)nn(C)c3s2)n1C,inactive,–
Cc1n[nH]c(=O)[nH]c1=O,inactive,–
COc1ccccc1C(=O)Nc1cc2c(ccc3ccccc32)oc1=O,inactive,–
COC(=O)CCC(=O)NNC(=O)c1ccc(Br)cc1,inactive,–
CC1(C)S[C@@H]2[C@H](NC(=O)[C@@H](N)c3ccc(O)cc3)C(=O)N2[C@H]1C(=O)O,–,9.74% [at 25.6 µM] (inactive)
Cc1ccc(OCC(=O)N2CCN(c3ccc([N+](=O)[O-])c(N4CCOCC4)c3)CC2)cc1,7.08 µM (active),–

SMILES,AC50,"activity, negative = inhibition"
CCCNC(=O)Nc1ccc2c(c1)nc(C)n2C,inactive,–
O=C(N/N=C/c1cccc([N+](=O)[O-])c1)c1cc2c(ccc3ccccc32)o1,–,-7.91% [at 2.29 µM] (inactive)
COCCNc1cc(-c2ccccc2CN(C)C)ncn1,inactive,–
COc1ccccc1NC(=O)CCN1C(=O)C2CC=C(Cl)CC2C1=O (stereo unspecified),14.1 µM (active),–
Cc1noc(C)c1-c1nccc(NCc2ccccc2)n1,5.01 µM (active),–
Cc1nc2cnc(N(C)C)nc2n(-c2ccccc2)c1=O,inactive,–
CN(C)c1ccc(-c2ccc3ncnc(NC4CC4)c3c2)cc1,3.16 µM (active),–
CC(=O)NCCNc1cc(-c2ccccc2C(F)(F)F)ncn1,inactive,–
COc1ccc(-c2csc(N3C(=N)SCC3=O)n2)cc1,inactive,–
O=C(/C=C/c1ccccc1)N1CCN(Cc2nc3ccccc3c(=O)[nH]2)CC1,inactive,–
Cn1cccc1C(=O)N1CCC2(CC1)CN(Cc1ccc(C#N)cc1)C2,inactive,–
CCn1c(SCC(=O)NC2CCCCC2)nnc1-c1cc2cccc(OC)c2o1,10 µM (active),–
Cc1cnn(CCC(=O)NNC(=S)Nc2cccc(Cl)c2)c1,12.6 µM (active),–
O=C(NC(=S)NNC(=O)c1cccs1)c1ccco1,–,-0.791% [at 2.29 µM] (inactive)
O=C(Nc1ccccc1C(=O)NCCc1ccccc1)c1ccco1,14.1 µM (active),–
Cc1ccc(C(=O)c2ccc(CC(=O)O)n2C)cc1,inactive,–
COc1cccc(Cn2c(=O)cnc3cnc(Nc4cccc(OC)c4)nc32)c1,2 µM (active),–
CC(=O)CC(=O)Nc1ccc2ccccc2c1,–,-28.5% [at 11.4 µM] (inactive)
Cc1ccc(-n2c(=O)[nH]cc(C(=O)N3CCc4ccccc43)c2=O)cc1,inactive,–
c1ccc(C(CCN2CC3CCC(CC3)C2)c2ccccc2)cc1,–,-1.84% [at 11.4 µM] (inactive)
CC(C)(C)N(NC(=O)Nc1ccccc1)C(=O)c1ccccc1Cl,14.1 µM (active),–
N=C1CCC[C@@H]1C(=S)SCCC(N)=O,–,-30.7% [at 11.4 µM] (inactive)
COc1ccccc1NC(=S)NCCc1ccccc1,11.2 µM (active),–

SMILES,AC50,"activity, negative = inhibition"
CCOc1cc(CNCCO)cc(Br)c1OCc1ccccc1Cl,2 µM (active),–
Cc1cc(NC(=S)Nc2ccccc2)ccc1Br,20 µM (active),–
C=CCN1C(=NC(=O)CC)SC2CS(=O)(=O)CC21 (stereo unspecified),inactive,–
COc1ccc2c(Cc3c4ccccc4cc4ccccc34)cncc2c1O,1 µM (active),–
COc1ccc(OC)c(C2CC(=O)C3=C(C2)NC(=O)CC3c2ccc(O)c(OC)c2)c1 (stereo unspecified),8.91 µM (active),–
c1ncc(-c2ccc3c(c2)OCO3)c(NCCc2cnc[nH]2)n1,0.794 µM (active),–
COc1cc(/C=N/NC(=O)c2cccnc2)ccc1OC(=O)c1ccc2c(c1)OCO2,1.26 µM (active),–
CC(C)NC(=O)c1ccc2c(=O)n(Cc3ccco3)c(=S)[nH]c2c1,inactive,–
CN=C(N)/N=C(\N)Nc1cc2ccccc2c2ccccc12,–,-14.5% [at 11.4 µM] (inactive)
O=C(c1coc(=O)c2ccccc12)N1CCN(Cc2ccccc2)CC1,inactive,–
O=C(Nc1cccc(F)c1)/C(=C\c1ccco1)NC(=O)c1cccs1,–,-8.91% [at 2.29 µM] (inactive)
CN1CCC[C@@H](CC2c3ccccc3Sc3ccccc32)C1,–,-7.59% [at 25.6 µM] (inactive)
Cc1ccc(C(=O)NC(=S)Nc2cc(C(F)(F)F)ccc2Cl)cc1,inactive,–
Cc1cc(C)nc(NC(=O)CCCC(=O)O)c1,inactive,–
CC(C)(C)N1C(=O)[C@H]2[C@@H]3[C@H](O)[C@H](O)CC(=O)[C@H]3CC[C@H]2C1=O,–,-16.1% [at 11.4 µM] (inactive) and -10.3% [at 11.4 µM] (inactive)
CN(C)C(=O)c1ccc(-c2ccc3ncnc(N4CCC(C(=O)O)CC4)c3c2)cc1,inactive,–
CCN(c1ccccc1)c1cc(NC)[n+](C)c(C)n1,inactive,–
O=S(=O)(Nc1cccnc1Cl)c1ccc2c(c1)OCCO2,–,7.34% [at 2.29 µM] (inactive)
CN(C)Cc1ccccc1-c1ccc2ncnc(NCc3ccccc3)c2c1,15.8 µM (active),–
CC1CCN(C(=O)CSc2nc3cccnc3n2C)CC1,inactive,–
COc1ccc(COc2ccsc2C(=O)Nc2ccc(Cl)c(Cl)c2)cc1,7.08 µM (active),–
COCCn1c(=O)c(-c2ccc(OC)cc2)nc2cnc(OC)nc21,15.8 µM (active),–
CC/C(O)=C(\C#N)c1nnc2n1CCCCC2,inactive,–

SMILES,AC50,"activity, negative = inhibition"
O=C(c1csnn1)N1CCC2(CC1)CN(c1ccccc1)C2,inactive,–
COC(=O)C/C=C1\c2ccccc2[C@H](OC)[C@H]1C,–,-2.89% [at 11.4 µM] (inactive)
COc1ccc(C(=O)N/N=C/c2cccc3cccnc23)cc1,22.4 µM (active),–
O=C(/C=C\NCC(=O)c1ccccc1)c1ccccc1,15.8 µM (active),–
O=C1C2Sc3[nH]c(=O)sc3C(c3ccccc3)C2C(=O)N1c1ccccc1 (stereo unspecified),7.94 µM (active),–
O=C(NNC(=S)NC(=O)c1cccnc1)c1ccccc1,–,1.97% [at 2.29 µM] (inactive)
Cc1cc2cccc(C)c2nc1SCC(=O)N(C)c1nc(-c2ccccc2)cs1,inactive,–
CN(C)c1nc(-c2cccnc2)nc2ccccc12,7.94 µM (active),–
COc1cccc2c1[C@@H]1CN(CCCCn3c(=O)[nH]c4c(sc5ncc(-c6ccccc6)nc54)c3=O)C[C@H]1CO2,15.8 µM (active),–
O=C(COc1ccc(-c2ccccc2)cc1)N/N=C/c1ccccc1Br,14.1 µM (active),–
CN1CCN(CC(=O)N2c3ccccc3C(=O)Nc3cccnc32)CC1,inactive,–
O=C1C2CCCN2c2ccc(S(=O)(=O)N3CCOCC3)cc2N1Cc1cccc(C(F)(F)F)c1 (stereo unspecified),15.8 µM (active),–
COCCNc1ccnc(-c2ccccc2C)n1,inactive,–
S=C(S)NCCCn1ccnc1,1.58 µM (active),–
NC(N)=NC(N)=Nc1ccc(S(N)(=O)=O)cc1,–,-13.3% [at 11.4 µM] (inactive)
CC(C)N1CCC(=NNC(=O)c2ccc(Br)o2)CC1,15.8 µM (active),–
Cc1cc(C)c(NC(=O)C[C@H](CC(=O)O)c2cccc3ccccc23)c(C(=O)N2CCC3(CCCC3)CC2)c1,15.8 µM (active),–
O=S(=O)(c1ccc(Cl)s1)N1CCc2ccccc2C1,inactive,–
O=C(N/N=C/c1ccco1)c1ccccn1,inactive,–
O=C(c1ccc2c(c1)N(Cc1ccccc1)C(=O)CS2)N1CCOCC1,inactive,–
COc1ccc2[nH]cc(CCNc3ncnc4ccc(-c5c(C)noc5C)cc34)c2c1,3.16 µM (active),–
Cc1ccccc1NC1=NC(=S)N(c2ccccc2)C12CCOC(C)(C)C2 (stereo unspecified),10 µM (active),–
